In the supplement of paper PMC13380429:

tested on: Vero E6 infected with SARS-CoV-2; assay: SARS-CoV-2 infection rate relative to infected DMSO; higher = more infection, active = 60 or less; settings: 24 h

Row | SMILES | SARS-CoV-2 infection rate
1 | O=C(c1cncc(Br)c1)N1CCC(N2CCCC2)CC1 (10 µM) | 108% (inactive)
2 | CC[C@]12CCCN3CCc4c(n(c5ccccc45)C(=O)C1)[C@@H]32 [vinburnine] (10 µM) | 99.5% (inactive)
3 | CCNC(=O)C[C@@H]1N=C(c2ccc(Cl)cc2)c2cc(OC)ccc2-n2c(C)nnc21 (10 µM) | 106% (inactive)
4 | COc1cc(C(=O)N2CCC(N3CCN(C)CC3)CC2)ccc1Nc1ncc2c(n1)N(C)c1ccccc1C(=O)N2C (0.833333 µM) | 100% (inactive)
5 | O=C(O)c1ccc(N2C(=O)/C(=C/c3ccc(-c4ccc([N+](=O)[O-])cc4)o3)C=C2c2ccccc2)cc1 (10 µM) | 93% (inactive)
6 | CN[C@@H]1[C@H](O[C@H]2[C@H](O[C@H]3[C@H](O)[C@@H](O)[C@H](NC(=N)N)[C@@H](O)[C@@H]3NC(=N)N)O[C@@H](C)[C@]2(O)CO)O[C@@H](CO)[C@H](O)[C@H]1O [dihydrostreptomycin] (10 µM) | 114% (inactive)
7 | CCCCC(=O)O[C@]1(C(=O)CO)CC[C@H]2[C@@H]3CCC4=CC(=O)CC[C@]4(C)[C@H]3[C@@H](O)C[C@@]21C [hydrocortisone-valerate] (10 µM) | 107% (inactive)
8 | CCOC(=O)c1ccc(O)cc1 [ethyl-paraben] (10 µM) | 104% (inactive)
9 | c1cn2cc(-c3ccc4cn[nH]c4c3)nc(Nc3ccc(N4CCOCC4)cc3)c2n1 (10 µM) | 104% (inactive)
10 | CN(C)C(=N)NCCC[C@H](N)C(=O)O [asymmetrical-dimethylarginine] (10 µM) | 95.5% (inactive)
11 | CCN1C(=O)NC(c2ccccc2)C1=O (stereo not given) [ethotoin] (10 µM) | 97% (inactive)
12 | FCc1ccc(OCCOc2ccc(Cl)cc2Cl)c(Cl)n1 (10 µM) | 116% (inactive)
13 | O=C1OC2(c3ccccc31)c1cc(I)c(O)c(I)c1Oc1c2cc(I)c(O)c1I [erythrosine] (0.833333 µM) | 116% (inactive)
14 | CC/C=C(\C(=O)N[C@@H]1C(=O)N2C(C(=O)OCOC(=O)C(C)(C)C)=C(COC(N)=O)CS[C@H]12)c1csc(N)n1 [cefcapene-pivoxil] (10 µM) | 114% (inactive)
15 | Cc1ccc(/C=C2\CNC/C(=C\c3ccc(C)cc3)C2=O)cc1 (0.833333 µM) | 93% (inactive)
16 | C[C@@H]1CCN(C(=O)CC#N)C[C@@H]1N(C)c1ncnc2[nH]ccc12 (10 µM) | 106% (inactive)
17 | COc1ccc(Cl)cc1C(=O)NCCc1ccc(C(=O)O)cc1 [meglitinide] (10 µM) | 102% (inactive)
18 | O=C(O)[C@H](Cc1ccccc1)NCc1ccc(Cl)cc1 (10 µM) | 102% (inactive)
19 | CC(C(=O)O)c1cccc(C(=O)c2ccccc2)c1 (stereo not given) [ketoprofen] (10 µM) | 102% (inactive)
20 | C[C@H](Cn1cnc2c(N)ncnc21)OCP(=O)(O)O [tenofovir] (10 µM) | 105% (inactive)

Row | SMILES | SARS-CoV-2 infection rate
21 | CC[C@@H]1/C=C(\C)C[C@H](C)C[C@H](OC)[C@H]2O[C@@](O)(C(=O)C(=O)N3CCCC[C@H]3C(=O)O[C@H](/C(C)=C/[C@@H]3CC[C@@H](O)[C@H](OC)C3)[C@H](C)[C@@H](O)CC1=O)[C@H](C)C[C@@H]2OC [ascomycin] (10 µM) | 100% (inactive)
22 | Nc1nc2c(ncn2COCCO)c(=O)[nH]1 [acyclovir] (10 µM) | 104% (inactive)
23 | Cc1cc(Nc2ncc(Cl)c(Nc3ccccc3S(=O)(=O)C(C)C)n2)c(OC(C)C)cc1C1CCNCC1 [ceritinib] (0.833333 µM) | 104% (inactive)
24 | CCCCCCCC(=O)N[C@H](CN1CCCC1)[C@H](O)c1ccc2c(c1)OCCO2 [eliglustat] (10 µM) | 92.5% (inactive)
25 | C=C1/C(=C\C=C2/CCC[C@]3(C)[C@@H]([C@H](C)/C=C/[C@H](C)C(C)C)CC[C@@H]23)C[C@@H](O)C[C@@H]1O [doxercalciferol] (10 µM) | 106% (inactive)
26 | O[C@@](Cc1nc(CC2(C(F)(F)F)CC2)c[nH]1)(c1ccc(-n2cccn2)cc1)C(F)(F)F (10 µM) | 112% (inactive)
27 | O=C(NC(=O)c1c(F)cccc1Cl)NC1c2ccccc2-c2ccccc21 (10 µM) | 102% (inactive)
28 | C[C@@H]1O[C@@H]1P(=O)(O)O (10 µM) | 104% (inactive)
29 | CNCCC=C1c2ccccc2C=Cc2ccccc21 [norcyclobenzaprine] (10 µM) | 81% (inactive)
30 | CCC/C=C1\OC(=O)C2=C1CCC=C2 [ligustilide] (10 µM) | 108% (inactive)
31 | COc1cc(NC(=O)c2ccccn2)ccc1Cl (10 µM) | 96.5% (inactive)
32 | CCCc1nn(C)c2c(=O)[nH]c(-c3cc(S(=O)(=O)N4CCN(C)CC4)ccc3OCC)nc12 [sildenafil] (10 µM) | 109% (inactive)
33 | COc1ccc(-n2nc(CCC(=O)N(C)O)cc2-c2ccc(Cl)cc2)cc1 [tepoxalin] (0.833333 µM) | 104% (inactive)
34 | Nc1cc(F)ccc1NC(=O)/C=C/c1cnn(C/C=C/c2ccccc2)c1 (0.833333 µM) | 109% (inactive)
35 | O=C(OCCOCCO)c1ccccc1Nc1cccc(C(F)(F)F)c1 [etofenamate] (10 µM) | 112% (inactive)
36 | Nc1ccn(C[C@@H](CO)OCP(=O)(O)O)c(=O)n1 [cidofovir] (10 µM) | 108% (inactive)
37 | CCC(=O)NS(=O)(=O)c1ccc(-c2c(-c3ccccc3)noc2C)cc1 [parecoxib] (10 µM) | 106% (inactive)
38 | C[C@@H]1COCCN1c1cc(=O)n2c(n1)N(Cc1cncc(Cl)c1)[C@H](C(F)(F)F)CC2 (0.833333 µM) | 70% (inactive)
39 | COc1ccc(-c2nc(-c3ccc(-c4cccc(Cl)c4)o3)[nH]c2-c2ccc(OC)cc2)cc1 [neurodazine] (10 µM) | 70% (inactive)
40 | COc1ccc2c(C(=S)N(C)CC(=O)O)cccc2c1C(F)(F)F [tolrestat] (10 µM) | 108% (inactive)
